Several values for one entry are separate records, joined by “and”; a condition that tells them apart may be missing. Equal values may be shown once. Results filed as inconclusive are left out. A call without a number means that no potency is given here. A structure can be active in one record and inactive in another. Activity calls are given as the source filed them. Calls come from the whole dose curve; as a rule, active = well fitted curve in the direction sought with a large enough effect; inconclusive = small, poorly fitted or top-dose-only effect, or another doubt; inactive = no such curve, though single readings can be large; an effect the other way counts as inactive or inconclusive.
Potency is the fitted concentration of half-maximal effect.

The target in the first assay is Papain (Carica papaya) (UniProt P00784). Kind of assay: Primary qHTS assay for inhibitors of the protease papain (AID 1645873).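 Note: papain turnover of Z-FR-AMC read as the AMC fluorescence gain over 10 min.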 The following applies: papain Z-FR-AMC cleavage, AMC fluorescence; series mostly up to 49.8 µM. A general note: Quantitative high-throughput screening tests each substance at several concentrations.
Papain (Carica papaya), sequence (P00784 whole entry, looked up): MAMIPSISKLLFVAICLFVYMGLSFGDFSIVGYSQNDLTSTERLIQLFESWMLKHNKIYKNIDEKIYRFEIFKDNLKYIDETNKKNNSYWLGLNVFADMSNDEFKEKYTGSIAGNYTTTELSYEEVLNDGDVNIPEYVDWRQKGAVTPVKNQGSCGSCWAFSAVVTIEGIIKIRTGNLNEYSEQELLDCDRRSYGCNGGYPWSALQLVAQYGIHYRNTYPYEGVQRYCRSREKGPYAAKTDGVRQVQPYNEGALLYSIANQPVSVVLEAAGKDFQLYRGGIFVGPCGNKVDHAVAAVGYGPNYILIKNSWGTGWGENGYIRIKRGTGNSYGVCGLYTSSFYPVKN
On to `C[C@@H]1O[C@@H](O[C@H]2C[C@@H](O)[C@]3(CO)[C@H]4[C@H](O)C[C@]5(C)[C@@H](C6=CC(=O)OC6)CC[C@]5(O)[C@@H]4CC[C@]3(O)C2)[C@H](O)[C@H](O)[C@H]1O`, for which the Potency entry is “inactive”.
Turning to `NN=C(N)N`, the Potency entry was “inactive”.
Still for that read-out and setting: to `Cn1c(CCCC(=O)O)nc2cc(N(CCCl)CCCl)ccc21` belongs 25.1 µM (active).
Still for that read-out and setting: to `CC(CCc1ccccc1)NC(C)C(O)c1ccc(O)cc1` (stereo not given) belongs “inactive”.
In the case of `Cc1cccc(C)c1NC(=O)CN1CCCC1=O`, the Potency entry is “inactive”.
On the same count and under the same terms, for `Cc1cccc(C)c1NC1=NCCCS1` the value was “inactive”; for `NCC1(CC(=O)O)CCCCC1`, “inactive”; for `NCC(CC(=O)O)c1ccc(Cl)cc1` (stereo not given), “inactive”.
On the same count and under the same terms, to `NCC(O)c1ccc(O)cc1` (stereo not given) belongs “inactive”; to `C=C(C)[C@H]1Cc2c(ccc3c2O[C@@H]2COc4cc(OC)c(OC)cc4[C@@H]2C3=O)O1`, “inactive”.

System in the next assay: not listed separately
Kind of assay: Primary qHTS for inhibitors of nuclear receptor binding SET domain protein 2 (NSD2) in an isogenic RCH-ACV NSD2 p.E1099K mutant (9B) (AID 1645876). Note: nearly all actives have a fitted effect of over 70% in size. The following applies: RCH-ACV (leukaemia line) NSD2 E1099K (9B) viability, CellTiter-Glo, 72 h; series mostly up to 44.9 µM.
For the compound `COC[C@@H](NC(C)=O)C(=O)NCc1ccccc1`, the Potency entry is “inactive”.
On to `C=C1CC[C@@]2(O)[C@H]3Cc4ccc(O)c5c4[C@@]2(CCN3CC2CC2)[C@H]1O5`, for which the Potency entry was “inactive”.
For `C[C@@H]1O[C@@H](O[C@H]2C[C@@H](O)[C@]3(CO)[C@H]4[C@H](O)C[C@]5(C)[C@@H](C6=CC(=O)OC6)CC[C@]5(O)[C@@H]4CC[C@]3(O)C2)[C@H](O)[C@H](O)[C@H]1O`, the Potency is 29.9 nM (active) and 50.2 nM (active) and 41.7 nM (active).
On to `NN=C(N)N`, for which the Potency entry is “inactive”.
`CC(C)NCC(O)c1ccccc1Cl` (stereo not given): the Potency entry was “inactive”.
With `CC(C)CC(N(C)C)C1(c2ccc(Cl)cc2)CCC1` (stereo not given), the Potency entry was “inactive”.
Turning to `C[C@]12CCC(=O)C(O)=C1CC[C@@H]1[C@@H]2CC[C@]2(C)C(=O)CC[C@@H]12`, the Potency entry was “inactive”.
Still for that read-out and setting: to `CC(C)(C)NCC(O)c1cc(Cl)c(N)c(Cl)c1` (stereo not given) belongs “inactive”; to `CCC(COC(=O)c1cc(OC)c(OC)c(OC)c1)(c1ccccc1)N(C)C` (stereo not given), “inactive”.
Turning to `CCCC1CCCCN1` (stereo not given), the Potency entry was “inactive”.
Turning to `Cn1cc(C2=C(c3cn(C4CCN(Cc5ccccn5)CC4)c4ccccc34)C(=O)NC2=O)c2ccccc21`, the Potency result is “inactive and 16.4 µM (active)”.
In the case of `O=C1CC[C@@]2(O)[C@H]3Cc4ccc(O)c5c4[C@@]2(CCN3CC2CC2)[C@H]1O5`, the Potency result is “inactive”.
Still for that read-out and setting: to `CC(CCc1ccccc1)NC(C)C(O)c1ccc(O)cc1` (stereo not given) belongs “inactive”; to `Cc1cccc(C)c1NC(=O)CN1CCCC1=O`, “inactive”.
`Cc1cccc(C)c1NC1=NCCCS1`: the Potency entry was “inactive”.
Turning to `NCC1(CC(=O)O)CCCCC1`, the Potency result is “inactive”.
With `NCC(CC(=O)O)c1ccc(Cl)cc1` (stereo not given), the activity change, negative = viability loss is 3.1% [at 0.588 µM] (inactive).
On to `Cc1sc2c(c1C)C(c1ccc(Cl)cc1)=N[C@@H](CC(=O)OC(C)(C)C)c1nnc(C)n1-2`, for which the Potency was 372 nM (active).
On the same count and under the same terms, to `Oc1ccc(Cl)cc1Cc1ccccc1` belongs 24600 nM (active).
The same measure, in the same setting: for `O=[N+]([O-])c1cc([As](=O)(O)O)ccc1O` the value was “inactive”.
For the compound `CC(C)=CC1C(C(=O)OCc2cccc(Oc3ccccc3)c2)C1(C)C` (stereo not given), the Potency entry is “inactive”.
As to `N[C@@H]1C[C@H]1c1ccccc1`, the Potency entry was “inactive”.
`CCC(C(N)=O)N1CCCC1=O` (stereo not given): the Potency result is “inactive”.
`C#CCN(C)[C@H](C)Cc1ccccc1`: the Potency result was “inactive”.
Still for that read-out and setting: to `CC(=O)Nc1cc([As](=O)(O)O)ccc1O` belongs “inactive”; to `c1ccc2c(c1)Nc1ccccc1S2`, “inactive”.
The same measure, in the same setting: for `OCCOc1ccccc1` the value was “inactive”.
In the case of `C=C(C)[C@H]1Cc2c(ccc3c2O[C@@H]2COc4cc(OC)c(OC)cc4[C@@H]2C3=O)O1`, the Potency was 188 nM (active).
Same read-out and setting: for `CN1CCN(C(=O)O[C@H]2c3nccnc3C(=O)N2c2ccc(Cl)cn2)CC1` the value was “inactive”; for `FC(F)(F)c1cccc(C2=CCN(CCc3ccc4ccccc4c3)CC2)c1`, “inactive”.

The values are drawn from PubChem BioAssay (NCATS).
